Laboratory results published in article PMC4242493, “Sequence specificity incompletely defines the genome-wide occupancy of Myc”.
In all, about 33,000 sequences were measured (“normalized occupancy”: median about 0.075, highest 2% from about 0.095 on). The sample holds the highest values, similar sequences and a random draw of the others, so the mix is not that of the screen.

The sequences below were run against MaxL homodimer (Homo sapiens, UniProt P61244 1-160) (assay: universal protein-binding microarray (PBM); PBS-based mixture, 10 nM His-tagged protein dimer, 2% milk, 200 ng/uL BSA, 50 ng/uL salmon testes DNA, 0.02% TX-100; detection with Alexa 488 anti-His antibody;; high values mean tight binding). Conditions: protein: recombinant; tags: C-terminal His-tag (pET21a); chain copies: 2; dsDNA, one strand shown.
In short: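 A His-tagged protein dimer at 10 nM was incubated on Agilent 4 x 44 K arrays of the 'all 10-mer' universal design, then labelled with 10 ng/μL fluorophore-conjugated anti-His antibody and scanned on a GenePix 4400A. A fluorescence intensity was assigned to each 8-mer. Binding occupancy is each such intensity normalised to that of the highest-ranked one.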

MaxL homodimer, sequence (P61244 whole entry): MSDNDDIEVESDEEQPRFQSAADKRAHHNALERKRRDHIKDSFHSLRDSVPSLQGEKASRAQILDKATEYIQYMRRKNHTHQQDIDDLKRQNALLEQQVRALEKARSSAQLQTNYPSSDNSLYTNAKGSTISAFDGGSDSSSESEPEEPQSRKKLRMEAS

Sequence | binding signal [normalized occupancy]
AACACGCG | 0.12
GACGTGCC | 0.0841
CAGCATGC | 0.126
TAGACACA | 0.0829
AGTTTACA | 0.0773
AACCTAAC | 0.0728
ATACACGG | 0.0846
CTCATGTA | 0.0936
AACGCTAG | 0.0726
GCATATGA | 0.0934
ACCACATC | 0.0807
ACACGTTG | 0.128
AGCGTCGC | 0.0721
GGACGCGA | 0.0754
CACGCACA | 0.0923
GACATCCC | 0.0774
CGCTTGTA | 0.0739
ACCGTACA | 0.0768
ACATCGTA | 0.0832
TACGCTGA | 0.0736
AAGCGTGG | 0.121
ACATGGCC | 0.0878
AGATTGGA | 0.0757
AGTCAGGC | 0.0722
ACATTGAA | 0.0824
CACACATC | 0.0888

Sequence | binding signal [normalized occupancy]
ATAGCATG | 0.103
AGGGTTGC | 0.0731
ACGTGGTA | 0.115
GCACGCAC | 0.0902
ACATATCC | 0.0835
ATGCCCCA | 0.0786
GACATGAA | 0.0775
CATCCACA | 0.0859
ACGCCGCT | 0.0763
ACCTCATA | 0.0788
AGCATGCC | 0.112
CATACATA | 0.0846
TCACACGA | 0.0859
CTGGTTAC | 0.0749
GTGGAAAA | 0.0879
CACGCATG | 0.121
TGCCAAAA | 0.0792
CCGTCTAA | 0.0757
ACGTGATG | 0.103
GCGTTCAC | 0.0758
GTGTGTGA | 0.0839
CCGAGTGC | 0.0748
AAAAGCTA | 0.0755
ACAAACCT | 0.0779
CAGGCATC | 0.0725
CCGTGGAC | 0.0739

Sequence | binding signal [normalized occupancy]
CCTGCATC | 0.0807
TGCATACA | 0.085
GCGTGCTA | 0.117
ACCGCATA | 0.0828
ATGCGTGA | 0.0965
CGCTCACC | 0.0763
ACGTGCTG | 0.0935
AATGCGTA | 0.0846
AAATTGCA | 0.0733
AATGCTTA | 0.0806
ACACATGG | 0.159
CAAGCATA | 0.0775
ATAGCATC | 0.0799
TGAGTTAA | 0.078
AAACTCAT | 0.0797
AGGTGGAC | 0.0775
CGCATCTC | 0.0769
CGCACGCG | 0.121
AACGTGAT | 0.11
GATGGAAC | 0.0776
ATGTGCAC | 0.0959
AACCATGA | 0.0836
GCAATCTA | 0.0722
GACATGCA | 0.0909
AAACTATT | 0.0745
CCACCTGA | 0.099

Sequence | binding signal [normalized occupancy]
GATGCTCC | 0.0753
ATATGGCA | 0.098
CGGCGTGC | 0.0923
CAAATGAC | 0.0825
AGCCACGG | 0.0742
CCGTGATC | 0.0778
CGTGCACG | 0.123
AGAACGCG | 0.0788
AGGATGAC | 0.0813
CCACCTTC | 0.0757
GCCTACAA | 0.075
AAACGTTG | 0.0765
AGACGTGA | 0.0821
AATGCGCG | 0.0754
AAGTTAGA | 0.0733
TAGCATCA | 0.0821
ACATGAGT | 0.09
CATGCCCG | 0.0842
ACGTGGGG | 0.0991
CTCAATCA | 0.0801
TCGTGAGA | 0.0809
CCCATACA | 0.0836
CATATGCC | 0.095
TCTCGAAA | 0.0729
ACAACACC | 0.0812
CAACTATG | 0.0846

Sequence | binding signal [normalized occupancy]
TATGCATA | 0.0811
CATGACCG | 0.0795
GTCAGAGA | 0.073
ATCGCCAG | 0.0753
CTTACTAA | 0.0721
AAACGTGG | 0.123
CGCCACGA | 0.0799
CACGTCGC | 0.0825
CAGAGACC | 0.0727
TGCCAGAA | 0.0775
AGGCGTCA | 0.0742
GTGTGCAA | 0.0818
TACCTTGA | 0.0849
CACCTGGC | 0.103
CACGCCTG | 0.0966
AGGCATGG | 0.0974
ATGTGTGG | 0.0891
GATTCACC | 0.0757
CGCACGAA | 0.0816
AGTGGTCG | 0.0719
ACACACAC | 0.0915
CGCCCCCC | 0.0791
TCATGTAA | 0.0936
GCGGGTCA | 0.0811
GGTACGAC | 0.0721
CCCGTAAA | 0.0752

Sequence | binding signal [normalized occupancy]
ACACGTAT | 0.0833
AATGCTGC | 0.0788
GAAGCATC | 0.076
CATTAGAA | 0.0752
AGCAGATC | 0.077
CCAGAATC | 0.0733
CACCTGAC | 0.0973
ACGTGTAA | 0.1
GCACGTGC | 0.834
CCATGTCG | 0.0843
GCACATGC | 0.159
ATCCAGAG | 0.0719
CAGCATCG | 0.0732
AATGTACG | 0.0761
CACGTTAA | 0.0921
CCGATGAC | 0.0747
GCGTGGAC | 0.0976
AAATACAA | 0.076
ATCATGCC | 0.0958
AAATAGTT | 0.0744
CTCCAGTA | 0.0743
TGATTCCA | 0.0829
GTCATGGA | 0.0831
AACACATA | 0.0823
CGCATTTC | 0.0783
TCGTAAAA | 0.0794

Sequence | binding signal [normalized occupancy]
ACGTGCTA | 0.109
CATGCCGC | 0.105
AGGCGTTC | 0.0755
ACGGCATA | 0.0754
ATGTGTGC | 0.0957
CTCCATGA | 0.0798
ATGAGGGG | 0.0902
GGGTGACC | 0.0751
GGCCCACA | 0.0789
GACCTTGA | 0.0732
CATAATTA | 0.0816
CACGAGCC | 0.0812
ATCATATC | 0.0861
ACATGTTA | 0.0993
CCTGCGCA | 0.0738
GATGTGCC | 0.0796
AAATTGCC | 0.0721
ATACCTGC | 0.0811
CGCCATGC | 0.0988
GATGCTAC | 0.081
